Screening data from PubChem.
RXFP1 antagonist: blocks the human relaxin receptor RXFP1; Q9HBX9; HEK293-RXFP1, relaxin-stimulated cAMP HTRF, 30 min; stronger effect = lower value; activity change, negative = inhibition, % at 57.5 µM; 350,000 tested, 0.59% active; AID 1259400;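 active means activity change of -60% or lower, but not beyond a set lower limit; inconclusive means change between -60% and -40%, or beyond the set limit; inactive means change above -40%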; further: on the % scale 0 is the no-effect control and ±100 the full control effect
Target sequence (Q9HBX9 whole entry, looked up): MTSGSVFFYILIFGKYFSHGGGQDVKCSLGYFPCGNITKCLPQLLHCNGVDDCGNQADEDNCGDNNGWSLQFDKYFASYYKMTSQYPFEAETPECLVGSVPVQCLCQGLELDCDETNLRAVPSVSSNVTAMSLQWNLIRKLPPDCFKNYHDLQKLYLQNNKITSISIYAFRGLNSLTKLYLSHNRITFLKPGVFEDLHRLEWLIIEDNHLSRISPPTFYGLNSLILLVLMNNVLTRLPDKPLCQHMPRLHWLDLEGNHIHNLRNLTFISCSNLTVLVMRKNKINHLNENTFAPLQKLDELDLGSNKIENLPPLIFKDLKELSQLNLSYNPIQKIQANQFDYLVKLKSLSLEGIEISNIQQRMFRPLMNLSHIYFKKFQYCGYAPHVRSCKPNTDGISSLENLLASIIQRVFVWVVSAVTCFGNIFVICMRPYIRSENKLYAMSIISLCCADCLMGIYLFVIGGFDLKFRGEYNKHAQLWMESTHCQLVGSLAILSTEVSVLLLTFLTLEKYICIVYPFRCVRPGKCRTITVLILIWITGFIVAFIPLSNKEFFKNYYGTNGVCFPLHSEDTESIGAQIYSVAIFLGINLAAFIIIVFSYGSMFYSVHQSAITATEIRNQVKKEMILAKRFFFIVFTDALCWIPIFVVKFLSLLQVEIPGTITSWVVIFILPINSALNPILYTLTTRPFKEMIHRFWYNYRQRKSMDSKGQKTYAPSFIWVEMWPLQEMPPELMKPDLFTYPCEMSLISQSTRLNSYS
p53 reactivator: restores transcriptional activity of mutant p53. 320,000 tested, 0.063% active. Potency, µM (titrated, usually from 92.2 µM), for the others: at the highest dose activity change, positive = activation, actives largely listed as activators. H1299 p53-A138V BP100-luciferase reporter, luminescence, 24 h; further: potency means the concentration at half of the fitted maximal effect; % of control where 0% means no effect; nearly all actives have a fitted effect of over 45% in size
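p53-null H1299 cells stably carrying temperature-sensitive p53-A138V and a BP100-luciferase reporter were pinned with compounds (4-point, 1:5 series) and held 24 hrs at 37 deg C. Luminescence was read 10 min after detection reagent.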
gsp ag: gsp mutant agonism | gsp mutant cells, cAMP HTRF, 30 min | Potency, µM (highest dose often 76.9 µM), inactives show at the top dose activation (cAMP increase), hits mostly activators | 340,000 tested, 0.13% active | AID 624287; active means well fitted activation curve with a large enough effect; inconclusive means small, poorly fitted or top-dose-only effect, or another doubt; inactive means no such curve, though single readings can be large or run the other way; cell line not stated here;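 further: phosphodiesterase inhibitor Ro 20-1724 added with compounds to block cAMP breakdown; potency means the concentration at half of the fitted maximal effect; nearly all actives have a fitted effect of over 60% in size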
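Cells in DMEM/10% FBS with G418 were pretreated with compounds in DMSO plus […] (300 uM stock) for 30 min at 37C. cAMP was measured by HTRF (cAMP-d2 plus anti-cAMP antibody-K) after 30 min at room temperature.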
RXFP1 ag: agonists of human relaxin receptor RXFP1. Q9HBX9. HEK293T-RXFP1 cAMP TR-FRET, 30 min; response scale: percent of porcine relaxin response, buffer zero. Potency, µM (top dose mostly 57.5 µM), for the others: at the top dose activation, hits mostly activators. 370,000 tested, 0.3% active. AID 2676; further: potency means the concentration at half of the fitted maximal effect; on the % scale 0 is the no-effect control and ±100 the full control effect; nearly all actives have a fitted effect of over 60% in size
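cAMP rise read by TR-FRET after 30 min, 37C compound exposure (up to 58 uM) in RXFP1-transfected HEK293 cells with Ro 20174 present. EC50 from Hill-equation fits, with 29 nM porcine relaxin as 100% and buffer as basal.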
gsp antag: antagonists of gsp mutant (McCune-Albright syndrome); Potency, µM (top dose mostly 76.9 µM), inactives show top-dose activity change, negative = inhibition, actives largely listed as inhibitors; 340,000 tested, 0.4% active; gsp-mutant cells, cAMP HTRF, 30 min; calls by dose curve; cell line not stated here;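 further: intracellular cAMP measured with PDE inhibitor Ro 20-1724 present during compound exposure; potency means the concentration at half of the fitted maximal effect; on the % scale 0 is the no-effect control and ±100 the full control effect; nearly all actives have a fitted effect of over 65% in size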
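G418-selected cells were plated in DMEM/10% FBS for 16-24 h at 37C, then treated with compounds plus the PDE inhibitor […] (300 uM solution added) for 30 min at 37C. Intracellular cAMP was measured by HTRF after 30 min lysis at room temperature.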
Tb PFK inh: blocks T. brucei phosphofructokinase; T. brucei PFK, ADP-Glo luminescence; 330,000 tested, 0.17% active; Potency, µM (series often up to 57.5 µM), for the others: top-dose activity, negative = inhibition, hits mostly inhibitors; O15648; AID 485367;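 further: potency means the concentration at half of the fitted maximal effect; 0% = uninhibited 1x PFK enzyme wells and -100% = no-enzyme wells; nearly all actives have a fitted effect of over 60% in size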
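PFK 1.25 nM, F6P 0.5 mM, ATP 0.1 mM, 0.1 M TEA pH 8.0, 5 mM MgCl2, 0.01% Tween20, 0.1% BSA; 45 min RT. ADP-Glo readout. qHTS titration up to 57 uM; curves fitted, compounds curve-classed.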
* hit, by the source's call; ? = inconclusive; nt = not tested or not shown; [ ] = dose if it differs, or a comment. Most compounds without a hit are left out; they make up all but 1.1% or so of the library. Unless noted, the call rests on the fitted dose curve; in most records, active means well fitted curve in the direction sought with a large enough effect; inconclusive means small, poorly fitted or top-dose-only effect, or another doubt; inactive means no such curve, though single readings can be large; an effect the other way counts as inactive or inconclusive.

SMILES | RXFP1 antagonist | p53 reactivator | gsp ag | RXFP1 ag | gsp antag | Tb PFK inh
COCCNc1c2c(nc3c(-c4ccccc4)c(C)nn13)CCCC2 | -28 | 2% | 7% | -3% | 35µM* | 0%
Clc1ccc(CSc2snnc2-c2ccccc2)c(Cl)c1 | 13 | 40µM* | 13% | 3% | -9% | 4%
CCOc1ccc(CC(=O)C2C(=O)CC(C)(C)CC2=O)cc1OCC | 6 | ? | ? | 0% | 1% | 1%
CC(C=NNc1ccc([N+](=O)[O-])cn1)=Cc1ccccc1 | -3 | nt | -15% | nt | 5% | nt
CC(CCc1ccccc1)NC(=O)C1CC1 (stereo unspecified) | -1 | nt | 8% | nt | 14% | nt
O=C(C=Cc1cccc(Cl)c1)c1ccccc1 | -62* | nt | ? | nt | 1% | nt
Cc1cnc2cc(Cl)ccc2c1SCC(=O)O | 11 | -3% | 10µM* | 21% | -5% | -2%
Cc1cc(NC(=O)CCS(=O)(=O)c2nc(-c3ccccc3)cc(C(F)(F)F)n2)no1 | -25 | -24% | -25% | 0% | 14% | -22%
CCOC(=O)C(C)Sc1nnc2c3ccccc3n(C)c2n1 (stereo unspecified) | -3 | nt | ? | 15% | -11% | 5%
Cc1nc(SCC(=O)NC2CC2)c2c(C)c(C)sc2n1 | -6 | -14% | 10%[15.4 µM] | 16% | -4% | 1%
COc1cccc(NC(=O)CN(C)C(=O)c2cc(-c3ccco3)nc3ccccc23)c1 | -32 | -12% | 11%[15.4 µM] | 2% | -12% | ?
Cc1cc(Cl)ccc1OCCCC(=O)NO | -3 | 4% | 30% | 0% | 6% | 13µM*
CCOc1ccc(OCCOc2ccc(/C=C/C(=O)O)cc2OCC)cc1 | -4 | -4% | 25%[15.4 µM] | 2% | 20µM* | 2%
Fc1ccc(-c2onc3ccc(C4OCCO4)cc23)cc1 | -4 | 3% | -10%[15.4 µM] | -1% | 11µM* | 0%
Cc1ccccc1N(C(=O)c1snc(C(N)=O)c1N)C(C(=O)NCC1CCCO1)c1ccc(F)cc1 (stereo unspecified) | -90* | -7% | 10%[15.4 µM] | 1% | -15% | -18%
Cc1cc(C)cc(N(CC(=O)NCc2ccc(F)cc2)C(=O)c2snc(C(N)=O)c2N)c1 | -15 | 2% | 9%[15.4 µM] | 2% | -7% | -8%
Cc1ccc(NS(=O)(=O)c2c(C)nc3sccn3c2=O)cc1 | -79* | nt | -91% | 0% | 4% | 1%
O=C(Nc1ccc(C(F)(F)F)cc1)C(Cc1ccccc1)n1cccc1 (stereo unspecified) | -31 | nt | nt | 0% | nt | nt
O=C(/C=C/c1ccc(Cl)cc1)c1cccnc1 | nt | -10% | -7% | 2% | 22% | -7%
CCOC(=O)c1c(NC(=O)CSc2nc3ccc(OC)cc3[nH]2)sc2c1CC(C)(C)NC2(C)C | -62* | 2% | 3%[15.4 µM] | 0% | -6% | 2%
O=C(Nc1cccnc1N1CCOCC1)c1cc2ccccc2oc1=O | 3 | ? | -4% | 0% | 6% | -4%
CC(C)c1ccc(N(C(=O)c2snc(C(N)=O)c2N)C(C(=O)NCC2CCCO2)c2ccc(N(C)C)cc2)cc1 (stereo unspecified) | -74* | 0% | -1%[15.4 µM] | ? | ? | 9%
NC(=O)c1ccc[n+](Cc2cccc3ccccc23)c1 | 0 | -3% | -5%[15.4 µM] | 0% | 18% | 0%
O=C(Nc1ccncc1)C1CC(=O)N(c2ccccc2)C1 (stereo unspecified) | -2 | nt | 13%[15.4 µM] | nt | 5% | nt
CCOc1ccc(NC(=O)CCCc2nnc3n(C)c(=O)c4sccc4n23)cc1 | 7 | nt | nt | ? | nt | nt
SMILES | RXFP1 antagonist | p53 reactivator | gsp ag | RXFP1 ag | gsp antag | Tb PFK inh
CCOC(=O)C1C(=O)Oc2ccc3ccccc3c2C1C1CCOC1=O (stereo unspecified) | nt | -2% | -5% | 0% | 50µM* | -1%
OCCN1CCN(c2nc(-c3ccccc3)c3cc(Br)ccc3n2)CC1 | -70* | -9% | 5% | 8% | 6% | 0%
CC(Oc1ccc2c3c(c(=O)oc2c1)CCC3)C(=O)NCC1CCC(C(=O)O)CC1 (stereo unspecified) | nt | 15% | nt | 3% | 32µM* | 2%
COc1cc(OC)cc(-c2n[nH]c(=S)n2-c2ccc3c(c2)OCO3)c1 | -16 | -2% | 7.1µM* | 10% | -15% | -1%
CCCC1=NN(C(=O)Cc2ccc(OC)cc2)C(O)(C(F)(F)F)C1 (stereo unspecified) | nt | -3% | -8% | 1% | 13% | -6%
O=C(O)CCCCCNS(=O)(=O)c1cccc2c1C(=O)c1ccccc1C2=O | -2 | 30% | 13% | 0% | -15% | -6%
N#Cc1c(-c2cccs2)nc(SCc2ccc(Cl)cc2)[nH]c1=O | -3 | 1% | 73%[15.4 µM] | 16µM* | 16% | -2%
CCOc1ccc(C(=O)C(CCC(CN(C)C)C(=O)c2ccc(OCC)cc2)CN(C)C)cc1 (stereo unspecified) | ? | -16% | ? | 1% | -14% | 0%
COc1cc(Cl)c(C)cc1NC(=O)c1ccc2c(SCC(=O)O)c3c(nc2c1)CCCC3 | -2 | 2% | -1%[15.4 µM] | 8% | nt | 3%
O=C(NCc1cccnc1)C1CCN(S(=O)(=O)c2cc(Cl)ccc2Cl)CC1 | -88* | 0% | 6% | 0% | 1% | 0%
CCCOc1c(Cl)cc(C(=O)NC)cc1OC | -8 | -3% | -10%[15.4 µM] | -1% | 4% | 1%
COc1ccc(CC(=O)Nc2nc3c(s2)CCCC3)cc1 | -15 | nt | nt | -1% | nt | nt
O=C(Nc1ccsc1C(=O)O)c1cccc(C(F)(F)F)c1 | 1 | ? | 18% | -1% | ? | 7%
Cc1ccc2nc(-c3ccc(NC(=O)COC(=O)c4ccc(Br)o4)cc3)sc2c1 | -9 | nt | -10% | 6% | 14% | 0%
COc1ccc(NC(=O)CN(C)C(=O)c2cc(-c3ccccc3)nc3ccccc23)cc1 | ? | -7% | 14%[15.4 µM] | 1% | -26% | 0%
O=C1Nc2ccc(S(=O)(=O)Nc3ccccc3O)c3cccc1c23 | -5 | nt | nt | -1% | nt | nt
Cc1ccc(C(=O)/C=C/c2ccc(F)cc2)o1 | 7 | 45µM* | 1% | 3% | 0% | 0%
CCOC(=O)c1ccc(NC(=S)NNC(=O)c2cc(-c3cccnc3)nc3ccccc23)cc1 | -16 | -2% | 10% | -3% | -32% | -9%
CC(C)(C)C(=O)N1N=C(c2ccc(NS(C)(=O)=O)cc2)CC1c1cccs1 (stereo unspecified) | ? | 0% | 0%[15.4 µM] | 0% | 11µM* | -7%
